A short description of test [1]: compound effects on lung adenocarcinoma cell viability – A549, calcein-AM fluorescence, 48 h, basal, profiling panel (AID 1162). Also: test concentration not given here. Conditions: higher = more signal.
Test [2] is described as follows: compound effects on differentiated 3T3-L1 adipocyte viability – cell-based, 3T3-L1 adipocytes, calcein-AM fluorescence, 48 h, basal, profiling panel (AID 1163). Also: test concentration not given here. The note with it: 3T3-L1 adipocytes viability, higher = more signal.
A short description of test [3]: compound effects on hepatocellular carcinoma cell viability – HepG2, calcein-AM fluorescence, 48 h, basal, profiling panel (AID 1164). Also: test concentration not given here. Conditions: higher = more signal.
The nature of test [4]: compound effects on multiple myeloma cell viability – MM1S, calcein-AM fluorescence, 48 h, basal, profiling panel (AID 1165).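 Also: viability of MM1S multiple myeloma cells under basal unstimulated conditions; test concentration not given here.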 The note with it: higher = more signal.
Test [5] can be described thus: calcein-AM signal in unstimulated myeloma cells – cell-based, calcein-AM fluorescence, 48 h, PK04 Diversity Set, profiling panel (AID 1166).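 Also: cells grown under basal conditions without added stimulus; test concentration not given here.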 The note with it: RPMI8226 myeloma viability, higher = more signal.
A short description of test [6]: JC-1 mitochondrial signal, unstimulated HepG2 cells – cell-based, JC-1 fluorescence, 24 h, 100 nL compound, profiling panel (AID 1167). Also: test concentration not given here. Conditions: HepG2 mitochondrial potential, higher = more signal.
Test [7] in a line: JC-1 mitochondrial signal, unstimulated adipocytes – cell-based, JC-1 fluorescence, 3T3-L1 adipocytes, 24 h, 100 nL compound, profiling panel (AID 1168). Also: test concentration not given here. Conditions: JC-1 mitochondrial fluorescence, higher = more signal, called active from +8 up or from −8 down.
The nature of test [8]: JC-1 mitochondrial signal, unstimulated myeloma cells – cell-based, JC-1 fluorescence, RPMI8226, 24 h, 100 nL compound, profiling panel (AID 1169). Also: test concentration not given here. The note with it: JC-1 mitochondrial potential fluorescence, higher = more signal.
Test [9] is described as follows: JC-1 mitochondrial signal, unstimulated MM1S myeloma – cell-based, JC-1 fluorescence, 24 h, 100 nL compound, profiling panel (AID 1170). Also: test concentration not given here. The note with it: MM1S mitochondrial potential, higher = more signal.
Test [10] is described as follows: resazurin metabolic signal in A549 cells – cell-based, resazurin fluorescence, 24 h, PK04 Diversity Set, profiling panel (AID 1171). Also: test concentration not given here. Conditions: A549 viability, higher = more signal, called active from +8 up or from −8 down. For orientation: Resazurin is reduced to fluorescent resorufin, in cell work by metabolically active cells.
The nature of test [11]: resazurin metabolic signal in HepG2 cells – cell-based, resazurin fluorescence, 24 h, PK04 Diversity Set, profiling panel (AID 1172). Also: test concentration not given here. Conditions: HepG2 viability, higher = more signal.
The nature of test [12]: budding yeast growth changes without added modifier – OD600, strain BY4716, 24 h, basal condition, primary screen (AID 1173). The note with it: S. cerevisiae BY4716 growth, OD600, 24 h; higher = more signal, called active from +8 up or from −8 down.
Test [13] is described as follows: viability profiling in MM1S myeloma cells – cell-based, resazurin fluorescence, basal, 24 h, PK04 Diversity Set, profiling panel (AID 1174). Also: test concentration not given here. Conditions: higher = more signal, called active from +8 up or from −8 down.
Test [14] addresses Dihydroorotate dehydrogenase (quinone), mitochondrial (Plasmodium falciparum (isolate 3D7)) (UniProt Q08210). Description: inhibition of P. falciparum DHODH – biochemical, C-terminal His tag, absorbance 600 nm, primary screen (AID 1175).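 Also: recombinant parasite enzyme with a five histidine tag at its C terminus; test concentration not given here.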 The note with it: PfDHODH enzyme, DCIP absorbance 600 nm; higher = more signal, called active from +8 up or from −8 down.
A short description of test [15]: inhibition of PAO1 biofilm formation – strain PAO1, LB-PBS medium, absorbance 600 nm, primary screen (AID 1176). Also: test concentration not given here. The note with it: P. aeruginosa PAO1 growth/biofilm, A600, 12 h; higher = more signal.
Test [16] is described as follows: growth modulation of vineyard yeast isolate – strain RM11-1a, OD600, basal, 24 h, primary screen (AID 1177).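 Also: cultures grown under basal conditions with no added stressor; test concentration not given here.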 Conditions: S. cerevisiae RM11-1a growth, OD600, 24 h; higher = more signal, called active from +8 up or from −8 down.
Test [17] is described as follows: growth of efflux-deficient E. coli DRC39 – strain DRC39, OD650, 24 h, E. coli filamentation inducers, primary screen (AID 1178).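 Also: growth measured as culture turbidity by optical density at 650 nm; test concentration not given here.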 Conditions: E. coli DRC39 acrAB, higher = more signal, called active from +8 up or from −8 down.
Test [18] can be described thus: growth of efflux-deficient E. coli DRC39 – strain DRC39, OD650, 48 h, E. coli filamentation inducers, primary screen (AID 1179).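 Also: screen aims at cell division blockers that make cells filament.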 The note with it: E. coli DRC39 delta-acrAB growth, higher = more signal, called active from +8 up or from −8 down.
The nature of test [19]: viability profiling in RPMI8226 myeloma cells – cell-based, resazurin fluorescence, basal, 24 h, PK04 Diversity Set, profiling panel (AID 1180).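 Also: RPMI8826 multiple myeloma cell line at 5000 cells per well; test concentration not given here.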 Conditions: higher = more signal.
Test [20] deals with E3 ubiquitin-protein ligase XIAP (Homo sapiens) (UniProt P98170). Description: small molecules binding XIAP protein – biophysical, small-molecule microarray, fluorescence 635 nm, primary screen (AID 1181).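 Also: score merges 667 nm emission and signal to noise over triplicate slides.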 Conditions: higher = more signal.

Each structure is given as a SMILES string. Calls of active or inactive are those of the source. Unless noted, no rule for the calls is given here.

Sequence of Dihydroorotate dehydrogenase (quinone), mitochondrial (Plasmodium falciparum (isolate 3D7)) (Q08210 whole entry, looked up): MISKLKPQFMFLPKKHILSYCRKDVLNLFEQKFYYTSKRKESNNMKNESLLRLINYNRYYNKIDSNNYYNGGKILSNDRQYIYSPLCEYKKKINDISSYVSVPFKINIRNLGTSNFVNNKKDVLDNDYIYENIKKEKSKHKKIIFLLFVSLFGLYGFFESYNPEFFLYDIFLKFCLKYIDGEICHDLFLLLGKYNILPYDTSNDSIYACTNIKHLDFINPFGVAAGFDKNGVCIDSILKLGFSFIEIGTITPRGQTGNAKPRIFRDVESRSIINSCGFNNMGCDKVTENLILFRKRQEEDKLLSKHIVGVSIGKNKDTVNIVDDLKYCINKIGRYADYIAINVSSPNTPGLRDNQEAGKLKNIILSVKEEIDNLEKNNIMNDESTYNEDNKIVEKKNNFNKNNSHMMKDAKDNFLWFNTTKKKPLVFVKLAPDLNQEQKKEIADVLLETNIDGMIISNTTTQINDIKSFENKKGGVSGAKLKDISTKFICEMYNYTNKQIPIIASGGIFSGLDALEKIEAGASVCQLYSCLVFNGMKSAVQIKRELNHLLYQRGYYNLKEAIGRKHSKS
Sequence of E3 ubiquitin-protein ligase XIAP (Homo sapiens) (P98170 whole entry, looked up): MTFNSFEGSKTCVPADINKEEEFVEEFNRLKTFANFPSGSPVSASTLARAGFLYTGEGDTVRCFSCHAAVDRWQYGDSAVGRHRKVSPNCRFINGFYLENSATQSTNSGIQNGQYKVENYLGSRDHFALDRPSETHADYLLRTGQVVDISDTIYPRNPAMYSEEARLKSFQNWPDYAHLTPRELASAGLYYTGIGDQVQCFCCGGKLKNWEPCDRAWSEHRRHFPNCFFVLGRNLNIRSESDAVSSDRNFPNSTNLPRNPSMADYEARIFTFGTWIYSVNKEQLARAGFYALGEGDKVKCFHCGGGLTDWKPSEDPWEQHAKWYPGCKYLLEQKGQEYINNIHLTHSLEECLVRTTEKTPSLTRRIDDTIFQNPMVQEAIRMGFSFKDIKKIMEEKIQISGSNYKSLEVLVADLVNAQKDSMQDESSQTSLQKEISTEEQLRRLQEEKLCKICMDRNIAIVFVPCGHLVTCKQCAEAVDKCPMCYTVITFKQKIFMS

In the case of `C=CCC(OC(C)=O)[C@@H]1[C@@H](N(Cc2ccc(-c3ccccc3)cc2)C(=O)c2ccc(-c3ccccc3)cc2)c2cc(OCCCO)ccc2N1C(=O)Cc1ccc2ccccc2c1` (stereo not given in full), the z-score in test [1] is -0.475; in test [2], 0.367; in [3], 0.325; in test [4], -2.3; in test [5], -0.806; in test [6], 0.96. Moreover, the z-score was -1.07 (inactive) in test [7]; -0.793 in test [8]; 0.292 in [9]; 1.2 (inactive) in [10]; 0.289 in test [11]; 0.274 (inactive) in test [12]. Moreover, the z-score is 0.7 (inactive) in test [13]; 0.526 (inactive) in test [15]; -0.357 (inactive) in [16]; -0.433 (inactive) in [17]; -0.5 (inactive) in [18]; 0.465 in [19]. Moreover, the figures for the composite z-score in test [14] and in test [20] were -0.0366 (inactive) and 0.225, respectively.
For `COC(=O)C(CC#Cc1ccc2c(c1)[C@]1(C(=O)N2)[C@H](C(=O)Nc2nc3ccccc3s2)[C@H]2C(=O)O[C@H](c3ccccc3)[C@H](c3ccccc3)N2[C@@H]1c1ccccc1OCCO)C(=O)OC`, the z-score in [1] was -0.231; in test [2], 0.728; in test [3], 0.0091; in test [4], -0.426; in [5] it was -2.6; in test [6], -2.7. Moreover, the z-score is -0.502 (inactive) in test [7]; -1.17 in [8]; -1.63 in test [9]; -0.367 (inactive) in test [10]; 0.522 in [11]; 0.839 (inactive) in [12]. Besides, the z-score is -0.334 (inactive) in test [13]; 2.47 (inactive) in test [15]; 2.1 (inactive) in test [16]; -0.0715 (inactive) in test [17]; 0.037 (inactive) in [18]; -1.1 in test [19]. Moreover, the composite z-score is -4.92 (inactive) in [14] and 0.472 in test [20].
In the case of `C=CCN1C(=O)[C@]2(O[C@H](CCn3cc([C@H](O)c4ccccc4)nn3)[C@@H]([Si](C)(C)c3ccc(OC)cc3)[C@@H]2C)c2ccccc21`, the z-score in test [1] was -0.366; in test [2], 0.76; in test [3], -1.85; in test [4] it was -2.65; in [5] it was -4.3; in test [6], -0.97. For the same molecule, the z-score was 0.203 (inactive) in test [7]; -0.953 in test [8]; -2.26 in [9]; -1.75 (inactive) in test [10]; -1.25 in test [11]; -0.242 (inactive) in test [12]. In addition, the z-score in test [13] is -1.68 (inactive); in test [15], 1.29 (inactive); in [16], 0.507 (inactive); in test [17], 0.617 (inactive); in test [18] it was 0.169 (inactive); in test [19] it was -1.69. Further, the composite z-score in [14] is -0.591 (inactive); in [20] it was -0.104.
As to `C[N+](C)(C)CCCC[C@@H]1NC(=O)[C@H]2C[C@@H](C(=O)NCCCCCCNC(=O)CS)[C@@H](c3cccc(OCCO)c3)N2C1=O`, the z-score is -1.42 in test [1]; -0.132 in [2]; -0.153 in test [3]; 0.0157 in [4]; -0.682 in test [5]; 0.325 in test [6]. The z-score is 0.0973 (inactive) in test [7]; -0.277 in [8]; -0.326 in test [9]; -0.257 (inactive) in [10]; -0.191 in [11]; 0.578 (inactive) in [12]. In addition, the z-score is -0.0499 (inactive) in test [13]; -0.0896 (inactive) in [15]; 0.293 (inactive) in test [16]; 0.474 (inactive) in [17]; 0.645 (inactive) in [18]; -0.442 in [19]. Also, the composite z-score in test [14] was 0.459 (inactive); in test [20], -0.227.
`CN1C(=O)C2C=CC(C(O)c3ccco3)N(Nc3ccccc3)C2C1=O` (stereo not given): the z-score was -0.835 in test [1]; -1.12 in test [2]; -0.315 in test [3]; -1.34 in test [4]; -0.137 in test [5]; -1.67 in [6]. For the same molecule, the z-score in test [7] was -0.783 (inactive); in [8], 0.819; in test [9], -0.101; in test [10], -0.579 (inactive); in [11], -0.86; in test [12], 1.35 (inactive). Besides, the z-score was -0.944 (inactive) in test [13]; 1.41 (inactive) in [15]; 1.61 (inactive) in test [16]; -0.436 (inactive) in test [17]; -0.0442 (inactive) in [18]; -0.328 in [19]. Moreover, the composite z-score in test [14] was 1.24 (inactive); in test [20], 0.42.
Regarding `CC1(C)[C@@H]2CC(C(O)C3C=CC4C(=O)N(c5ccccc5)C(=O)C4N3Nc3ccc([N+](=O)[O-])cc3)=C[C@H]1C2` (stereo not given in full), the z-score in [1] is -0.0923; in [2], -0.484; in [3], -0.0345; in [4] it was 0.114; in [5] it was 0.287; in test [6], -1.41. The z-score was -2.48 (inactive) in test [7]; 0.428 in test [8]; -1.09 in [9]; 0.539 (inactive) in [10]; -0.128 in test [11]; 0.318 (inactive) in test [12]. Further, the z-score in test [13] was 0.218 (inactive); in [15], 1.07 (inactive); in [16], 0.08 (inactive); in [17] it was -0.982 (inactive); in test [18], -0.512 (inactive); in test [19], 0.0954. Further, the composite z-score in test [14] is 0.634 (inactive); in test [20], -0.141.
For `O=C1O[C@H](c2ccccc2)[C@H](c2ccccc2)N2[C@H]1[C@@H](C(=O)N1CCCCCCC1)[C@]1(C(=O)Nc3ccc(C#CCCO)cc31)[C@H]2c1ccccc1OCCO`, the z-score in [1] was 0.405; in [2] it was 0.911; in [3], 0.518; in test [4] it was -1; in test [5], -3.71; in test [6] it was 0.42. Further, the z-score in test [7] is 0.757 (inactive); in [8] it was -1.3; in [9], -1.11; in [10], 0.458 (inactive); in [11] it was -0.118; in test [12], 1.09 (inactive). In addition, the z-score is -1.12 (inactive) in test [13]; 1.15 (inactive) in [15]; 2.99 (inactive) in test [16]; -0.805 (inactive) in test [17]; -0.106 (inactive) in test [18]; -2.97 in [19]. In addition, the composite z-score in test [14] was 0.929 (inactive); in [20] it was 2.87.
Regarding `COCC(=C=CC[C@@H](O)c1cccc(OCCO)c1)C[C@@H](O)c1ccccn1`, the z-score is 0.492 in test [1]; -0.0288 in [2]; -0.112 in [3]; 0.265 in test [4]; -0.51 in test [5]; 0.00274 in test [6]. The z-score in test [7] is 0.613 (inactive); in [8], 0.00702; in [9], -0.0149; in [10] it was 0.391 (inactive); in [11], 0.353; in [12], -0.449 (inactive). The z-score is 0.423 (inactive) in test [13]; -0.353 (inactive) in test [15]; 0.0156 (inactive) in test [16]; 0.947 (inactive) in [17]; 0.604 (inactive) in [18]; 0.973 in test [19]. For the same molecule, the composite z-score is -1.61 (inactive) in [14] and 0.0471 in test [20].
